Compounds with a hit are over-represented: about 19% of the library has one in this group of screens.
IL1B secr inh = inflammasome signaling inhibition, IL-1 beta readout. activity change, % at 57.5 µM. THP-1 LPS/ATP IL-1B secretion, AlphaLISA, 16 h; active compounds read low. hit rate 4.7% among 360,000. AID 743279; in the data active = activity change below about -50%; inconclusive = mostly about -30% to -49%
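THP-1 cells pretreated 1 hr with compounds (up to 57.5 uM final), then stimulated with LPS (250 ng/mL final) plus ATP (1.25 mM final); secreted IL-1B measured by AlphaLISA after 16 hr, decreased signal indicating inhibition.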
TDP1 cell noCPT = qHTS for Inhibitors of human tyrosyl-DNA phosphodiesterase 1 (TDP1): qHTS in cells in absence of CPT. AID 686978, 2013. DT40 Tdp1-/- hTDP1 cells, no CPT, ATP luminescence, 48 h. hit rate 15% among 420,000. Potency, µM (titrated, usually from 46.2 µM), for inactives: top-dose activity change, negative = growth inhibition, hits mostly inhibitors; also: potency is read from the fitted curve at half-maximal effect; nearly all actives have a fitted effect of over 55% in size
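Stably hTDP1-transfected Tdp1-null chicken DT40 cells were treated with library compounds minus camptothecin and grown for at least 48 hr at 37 °C, after which cellular ATP was quantified by luminescence.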
TDP1 cell CPT = DT40-hTDP1 cell growth loss with CPT | hit rate 12% among 420,000 | AID 686979 | chicken DT40 Tdp1-/-;hTDP1 cells + 20 nM CPT, ATP luminescence, 48 h | Potency, µM (highest dose often 46.2 µM), without a hit: top-dose activity change, negative = growth inhibition, actives largely listed as inhibitors; also: potency is read from the fitted curve at half-maximal effect; nearly all actives have a fitted effect of over 55% in size
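Chicken DT40 Tdp1-/- cells stably complemented with human TDP1 were seeded at 400 cells/well in medium containing 20 nM camptothecin, exposed to pin-transferred compounds, and grown at 37 °C for at least 48 hr. Viability was read as ATP luminescence.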
HT1080 IDH1KD tx = HT-1080 IDH1 knockdown cell toxicity (counter line); HT-1080 IDH1 knockdown viability, ATP luminescence, 48 h; Potency, µM (series often up to 46.1 µM), inactives show top-dose activity, negative = toxicity, actives largely listed as cytotoxic; hit rate 2% among 360,000; AID 686971;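 also: potency is read from the fitted curve at half-maximal effect; 0% = DMSO wells and -100% = cell-free medium wells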
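Viability of IDH1-knockdown HT-1080 fibrosarcoma cells was assessed by CellTiter-Glo after 48 h at 37 °C with titrated compound; concentration-effect curves were classified by fit quality and response size.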
HT1080NT lethal = kills 2HG-producing HT-1080-NT fibrosarcoma cells; HT-1080-NT fibrosarcoma viability, CellTiter-Glo ATP luminescence, 48 h; Potency, µM (doses to about 46.1 µM), for the others: at the top dose activity, negative = less viability, usual class: cytotoxic; hit rate 1.6% among 360,000;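 also: NT is the 2HG producing partner of a matched IDH1 knockdown line; potency is read from the fitted curve at half-maximal effect; 0% = DMSO-treated cells and -100% = media-only wells without cells; nearly all actives have a fitted effect of over 55% in size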
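A 48-hour cytotoxicity screen used HT-1080-NT cells plated 2 hours before compound delivery. ATP-based CellTiter-Glo luminescence measured viability, normalized to DMSO and no-cell controls.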
The depositor's hits bear a star; ? = inconclusive; . = no result given; [ ] = dose if it differs, or a comment. Unless noted, calls follow the shape of the dose curve; as a rule, active = well fitted curve in the direction sought with a large enough effect; inconclusive = small, poorly fitted or top-dose-only effect, or another doubt; inactive = no such curve, though single readings can be large; an effect the other way counts as inactive or inconclusive. Unless noted, % is scaled to controls: 0 for no effect and ±100 for the full control effect.

SMILES	IL1B secr inh	TDP1 cell noCPT	TDP1 cell CPT	HT1080 IDH1KD tx	HT1080NT lethal
N#Cc1ccc(OCC(=O)OCC(=O)Nc2sccc2C(N)=O)cc1	10	0%	9%	-2%	-3%
CCN(CC(=O)Nc1ccccc1C(F)(F)F)C(=O)CCOc1ccccc1C	10	-54%	-36%	2%	1%
CCCCOCCCNC(=O)C[C@@H]1C[C@@]2(C(=O)OCC)CCC=C2N(CCC2=CCCCC2)C1=O	0	?	?	-26%	-2%
CCOc1ccc(N2CC(C(=O)NNC(=O)c3ccc(Br)cc3)CC2=O)cc1 (centres undefined)	-14	?	-28%	-9%	-5%
O=C1CCC/C1=c1\s/c(=C/c2cccnc2)c(=O)n1-c1ccccc1	-73*	?	?	-1%	2%
CN1c2ccccc2-c2nc3ccccc3n2C1c1ccccn1 (centres undefined)	-7	16µM*	16µM*	-4%	-1%
COc1ccc(CC(=O)Nc2ccc3nc(SC)sc3c2)cc1OC	36	?	-22%	-20%	-24%
O=C(CN1CCC(C(=O)c2ccc(Cl)cc2)CC1)NC1CCCC1	28	23µM*	?	0%	-13%
CCN(CC)S(=O)(=O)c1cccc(C(=O)N[C@H](C(=O)Nc2nc3ccccc3s2)C(C)C)c1	-22	15µM*	?	-24%	-26%
O=C(Nc1ccc(S(=O)(=O)N2CCOCC2)cc1)C1CCN(S(=O)(=O)c2ccccc2)CC1	2	16µM*	?	-15%	-13%
COc1ccc(CCN(C)Cc2c(O)ccc3ccccc23)cc1OC	20	?	?	12%	15%
CCCc1cc(=O)[nH]c(SCC(=O)N2CCCCCC2)n1	44	17%	-6%	2%	-13%[9.24 µM]
COc1ccc(CN(C)C(=O)c2cc(S(=O)(=O)Nc3ccccc3F)ccc2C)c(OC)c1	5	-30%	-14%	0%	1%
CC(CC(=O)Nc1nnc(CC(C)(C)C)s1)c1ccccc1 (centres undefined)	32	?	?	3%	9%
CC(=O)N1c2ccc(S(=O)(=O)NCC3CCC(C(=O)Nc4cc(C)ccn4)CC3)cc2CC1C (centres undefined)	-78*	16µM*	18µM*	?	?
CCn1c(-c2ccc[nH]c2=O)nc2ccccc21	22	9%	0%	-1%	0%
CCc1c(C(C)S(=O)(=O)c2ccc(C)cc2)[nH]c(=O)n1-c1ccc(C)cc1 (centres undefined)	-10	29µM*	?	-2%	6%
COc1ccc(OC)c(-c2cc(C(=O)N/N=C(\C)c3cccnc3)c3ccccc3n2)c1	?	?	15µM*	-11%	-19%
O=C(NCc1ccc2c(c1)OCO2)c1cc(-c2ccccc2)c(N2CCOCC2)s1	?	21µM*	?	-13%	-13%
CCOc1ccc(CCNC(=O)c2ccc3c(Cl)c4c(nc3c2)CCCC4)cc1	.	23µM*	?	.	.
COc1cc(NC(=O)CCc2nnc3ccc(N4CCOCC4)nn23)cc(OC)c1OC	0	22%	2%	6%	13%
CN(c1ccccc1)S(=O)(=O)c1cccc(NC(=O)CCNC(=O)c2ccccc2)c1	12	16µM*	18µM*	6%	4%
Cc1ccc(S(=O)(=O)Cc2cccc(C(=O)N3CCOCC3)c2)cc1	2	-1%	-3%	18%	14%
Cc1ccc2oc(/N=C(\N)NC(=O)C3CC3)nc2c1	-20	4.6µM*	9.2µM*	?	-14%
C=C1c2ccccc2NC(=S)N1Cc1ccc2c(c1)OCO2	-18	4.1µM*	-27%	-10%	0%
SMILES	IL1B secr inh	TDP1 cell noCPT	TDP1 cell CPT	HT1080 IDH1KD tx	HT1080NT lethal
CN(Cc1ccccc1)C(=O)c1[nH]cnc1C(=O)Nc1cccc(Cl)c1	-13	?	?	-1%	2%
Cc1ccccc1Cn1c(CN2CCN(c3cc(Cl)ccc3C)CC2)nc2c1c(=O)[nH]c(=O)n2C	.	13µM*	?	.	.
Cc1ccc(S(=O)(=O)CCC(=O)N(CCN2CCOCC2)c2nc3ccccc3s2)cc1	-3	16µM*	21µM*	-3%	-11%
CCCCn1c(N)c(N(CC(C)C)C(=O)CCNC(=O)c2ccc(Br)cc2)c(=O)[nH]c1=O	-9	-14%	0%	1%	0%
CCN(C(=O)CSc1nc2ccccc2n1CC(=O)NCc1ccc(OC)cc1)c1ccccc1	.	23µM*	?	.	.
Cc1ccc(-n2ncc3c2CC(C)(C)CC3NC(=O)CCc2ccncc2)cc1 (centres undefined)	-5	?	?	4%	4%
O=C1CCNc2cc3ccccc3cc21	19	?	?	16µM*	-21%
O=C(NCCSCc1ccccc1Cl)C1CCN(S(=O)(=O)Cc2ccccc2)CC1	.	?	5%	.	.
CN1CCN(C(=O)C2=C[C@@H](c3csc4ccccc34)C[C@@H](OCc3ccc(CO)cc3)O2)CC1	?	18µM*	21µM*	-4%	-6%
COc1ccc(-c2csc(NC(=S)NC(=O)c3ccco3)n2)cc1Br	-7	2.9µM*	10µM*	16%	14%
CCCOc1ccc(C(=O)Nc2sc3c(c2C(=O)OCC)CCCCC3)cc1	.	-1%	4%	.	.
O=C(c1ccncc1)N1CCC2(CC1)CN(C(c1ccccc1)c1ccccc1)C2	.	-3%	7%	.	.
Cn1c(=O)c2c(nc(SCCN3CCOCC3)n2C)n(C)c1=O	7	?	2%	6%	3%
CCOc1ccccc1CNC(=O)c1ccc2c(c1)sc1nc(-c3cccc(OC)c3)cn12	.	8.2µM*	8.2µM*	.	.
Oc1ccc(Oc2ccc3c(C(F)(F)F)cc(C(F)(F)F)nc3n2)cc1	-7	18µM*	15µM*	-6%	-2%
CN(C)Cc1nc2ccccc2c(=O)n1Cc1nc(C(C)(C)C)cs1	-1	?	?	-6%	1%
O=c1oc2ccccc2c(Nc2ccc3ccccc3c2)c1[N+](=O)[O-]	7	?	15µM*	?	?
O=C(Nc1cccc(F)c1)N1CC[C@@]2(CCCNC2)C1	.	-24%	-17%	.	.
